Consider five compounds from PubChem BioAssay.

The nature of assay [1]: yeast TOR pathway RPL19A-GFP modulators, primary screen, cell-based, S. cerevisiae, multiplex flow cytometry (AID 1862; in the data active = percent of DMSO control GFP below about 86%;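 also: lower values mimic rapamycin by blocking the RPL19A rise seen in DMSO cells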). To be noted: S. cerevisiae RPL19A-GFP strain, flow cytometry fluorescence, 3 h; at 10 µM; stronger effect = lower value. A general note: A flow cytometer gives signals particle by particle.
Assay [2] is described as follows: modulators of MEP2-GFP levels in yeast, primary screen, S. cerevisiae, multiplex flow cytometry (AID 1867;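 active = GFP response, as percent of the DMSO control, above the screen-wide mean plus 3 SD, about 139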;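 also: median GFP channel fluorescence of barcode-gated MEP2-GFP cells measured by flow cytometry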). To be noted: S. cerevisiae MEP2-GFP strain, 3 h, at 10 µM, stronger effect = higher value, 100% means same as DMSO wells.
Assay [3] in a line: modulators of CIT2-GFP expression in yeast, primary screen, S. cerevisiae, GFP fusion, multiplex flow cytometry (AID 1870;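 active = percent response above a set limit, the screen-wide mean plus 3 SD, cut at about 130% in these data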;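 also: barcoded CIT2-GFP strain pooled with four other GFP strains with rapamycin as positive control; median GFP fluorescence per well over plate mean of DMSO wells so 100% = DMSO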). As to conditions: 3 h, at 10 µM, stronger effect = higher value.
A short description of assay [4]: modulators of LAP4-GFP expression in yeast, primary screen, S. cerevisiae, multiplex flow cytometry (AID 1873;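 active = GFP signal, as percent of the solvent control, above the screen mean plus 3 SD, about 149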). To be noted: 3 h, at 10 µM, stronger effect = higher value.
Assay [5] is described as follows: modulators of AGP1-GFP expression in yeast TOR pathway, primary screen, cell-based, multiplex flow cytometry, S. cerevisiae (AID 1887;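 active = GFP signal above the screen-wide mean plus 3 SD, that is over about 124.5% of the solvent control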;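 also: AGP1-GFP fusion strain of S. cerevisiae within a five-strain barcoded multiplex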). As to conditions: 3 h, at 10 µM, stronger effect = higher value.
Assay [6] is described as follows: inhibitors of CD8+ T cell-vesicle binding, pilot screen, LFA-1/ICAM-1 modulator project, MLPCN validation set, flow cytometry (AID 2523;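 active = response below a set limit, under 55% cells CD8-positive and vesicle-bound, and CD8 cells' 90th-percentile brightness under 279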;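 as to vesicle binding response: mean PE anti-B7-1 fluorescence of CD8+ cells relative to row control; 100% = QL9-loaded vesicles with DMSO vehicle in the same plate row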). To be noted: 2C mouse CD8+ T cells, at 7 µM, stronger effect = lower value; double positive events: measured here: CD8+/vesicle+ event percentage.
Assay [7] has as its target Integrin beta-1 (Homo sapiens) + Integrin alpha-4 (Homo sapiens) (UniProt P13612+P05556). Briefly: inhibition of HUTS-21 binding to VLA-4, pilot screen, VLA-4 allosteric modulator project, U937 cells, HUTS-21 mAb, flow cytometry, validation set (AID 2674;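 active = inhibition above 50%, about 3 SD of the validation set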;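 also: antibody binding induced by the VLA-4 ligand LDV present at three times its Kd; 0% = LDV ligand with antibody and no compound and 100% = antibody without LDV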). As to conditions: HUTS-21 LIBS mAb binding, at 6.7 µM, stronger effect = higher value, binding induced by LDV ligand.
Assay [8] is described as follows: superoxide lowering in aged yeast cells, pilot screen, validation compound set (AID 2706;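 active = superoxide response below 65% of plate, a cut near 3 SD across the whole screen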;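 also: yeast exposed to compound for one week at 30 degrees C before staining; 100% = mean of all compound wells on the same plate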). As to conditions: S. cerevisiae aging, superoxide DHE fluorescence; at 10 µM; stronger effect = lower value.
The target of assay [9] is Beta-adrenergic receptor kinase 1 (Homo sapiens) (UniProt P25098). Description: GRK2 binders displacing RNA aptamer, biochemical, validation, human GRK2, bead flow cytometry (AID 488806;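 active = aptamer binding inhibition above 30%, about 3 SD of noise from non-fluorescent compounds; inactive = inhibition at or below 30%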). As to conditions: bead-bound GRK2, FAM-aptamer displacement, at 10 µM, stronger effect = higher value.
Beta-adrenergic receptor kinase 1 (Homo sapiens), sequence (P25098 whole entry, looked up): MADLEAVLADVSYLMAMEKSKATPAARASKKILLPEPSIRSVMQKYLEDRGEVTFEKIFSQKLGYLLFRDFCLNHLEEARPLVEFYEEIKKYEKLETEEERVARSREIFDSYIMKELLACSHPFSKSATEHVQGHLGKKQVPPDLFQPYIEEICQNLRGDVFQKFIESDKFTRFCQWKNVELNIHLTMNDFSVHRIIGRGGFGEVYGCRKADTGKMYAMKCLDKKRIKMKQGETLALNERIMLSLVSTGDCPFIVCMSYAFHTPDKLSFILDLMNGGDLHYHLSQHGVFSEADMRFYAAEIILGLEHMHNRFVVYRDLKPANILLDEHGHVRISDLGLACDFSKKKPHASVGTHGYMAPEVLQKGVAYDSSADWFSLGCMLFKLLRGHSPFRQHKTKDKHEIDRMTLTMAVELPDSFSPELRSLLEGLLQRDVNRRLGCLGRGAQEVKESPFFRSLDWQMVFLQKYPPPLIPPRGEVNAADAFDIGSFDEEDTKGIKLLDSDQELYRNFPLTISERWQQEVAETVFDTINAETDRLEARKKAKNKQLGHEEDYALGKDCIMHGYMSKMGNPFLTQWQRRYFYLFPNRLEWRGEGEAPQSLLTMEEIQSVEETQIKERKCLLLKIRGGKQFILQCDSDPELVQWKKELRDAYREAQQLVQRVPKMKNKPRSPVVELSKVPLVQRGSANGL
The target of assay [10] is Beta-2 adrenergic receptor (Homo sapiens) (UniProt P07550). Briefly: beta2AR agonists driving receptor internalization, pilot screen, cell-based, FAP fluorogen, flow cytometry, validation set (AID 504459;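 active = percent response above 42, roughly 3 SD of non-fluorescent test compounds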;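 also: agonist-driven loss of surface beta2AR via internalization measured by FAP dye flow cytometry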). As to conditions: Am2.2-beta2AR cells, FAP surface receptor flow cytometry; at 10 µM; stronger effect = higher value.
Beta-2 adrenergic receptor (Homo sapiens), sequence (P07550 whole entry, looked up): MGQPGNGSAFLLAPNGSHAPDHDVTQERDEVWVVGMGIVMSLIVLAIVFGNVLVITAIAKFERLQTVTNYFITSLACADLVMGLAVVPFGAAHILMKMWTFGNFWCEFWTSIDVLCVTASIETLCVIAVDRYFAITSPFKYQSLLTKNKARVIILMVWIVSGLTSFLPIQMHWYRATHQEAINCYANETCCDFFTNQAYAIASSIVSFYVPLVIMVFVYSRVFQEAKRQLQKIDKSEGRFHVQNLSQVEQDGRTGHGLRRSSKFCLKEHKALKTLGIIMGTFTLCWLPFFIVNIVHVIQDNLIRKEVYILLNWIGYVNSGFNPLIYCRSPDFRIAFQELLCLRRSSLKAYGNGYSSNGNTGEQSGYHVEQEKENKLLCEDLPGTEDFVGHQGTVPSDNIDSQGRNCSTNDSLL
Assay [11] concerns the target AP-2 complex subunit beta (Homo sapiens) (UniProt P63010). Briefly: inhibitors of arrestin peptide binding to AP2, pilot screen, biochemical, validation set, GST-AP2 beads, flow cytometry (AID 504541;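 active = inhibition above 54%, about 3 SD of non-fluorescent compounds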;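 also: AP2 carries R879A mutation and is captured from E. coli lysate; bead-bound FITC arrestin peptide fluorescence measuring arrestin peptide binding to AP2; 0% = DMSO wells and 100% = excess unlabeled arrestin peptide control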). To be noted: FITC arrestin peptide, at 10 µM, stronger effect = higher value, AP2 beta2 appendage fragment, R879A mutant.
Assay [12] can be described thus: yeast V-ATPase proton transport modulators, S. cerevisiae, pHLuorin, HTS validation (AID 504600).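 Also: plate controls were DMSO for no effect and reference compound for full effect.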 To be noted: S. cerevisiae pHLuorin cytosolic pH, at 10 µM, stronger effect = higher value.
The subject of assay [13] is anti-desmoglein-3 scFv antibody binding to human DSG3. Description: inhibitors of anti-DSG3 scFv binding to DSG3, pilot screen, biochemical, validation compound set, bead-based, flow cytometry (AID 588368;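 active = binding below the plate cutoff, the plate median minus 3 SD, with a reading above zero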;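 also: signal is the median channel fluorescence of bead-bound GFP antibody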). To be noted: Protein G beads, DSG3-Fc, scFv-GFP binding, at 10 µM, stronger effect = lower value.
A short description of assay [14]: inhibitors of fungal efflux pumps CDR1, CDR2, MDR1, pilot screen, validation compound set, multiplex, phenotypic (AID 588506;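 active = efflux inhibition above 0.42, the validation set average plus 4 SD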;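 also: Nile Red retained in cells so higher fluorescence means more efflux inhibition; 0 = negative control wells and 1 = enniatin B 25 µM full block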). To be noted: S. cerevisiae pump-expressing triplex, Nile Red efflux flow cytometry; at 10 µM; stronger effect = higher value; the pumps come from Candida albicans.
The target in assay [15] is ATP-binding cassette sub-family B member 6 (Homo sapiens) (UniProt Q9NP58). Briefly: ABCB6 transporter inhibitors, pilot screen, K562-ABCB6 cells, flow cytometry, validation set (AID 588550;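 active = inhibition above the screen-wide mean plus 3 SD, about 51%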;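 also: 0% = DMSO wells and 100% = benzethonium chloride 70 µM positive control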). To be noted: K562-ABCB6 porphyrin accumulation, 1 h, at 10 µM, stronger effect = higher value.
ATP-binding cassette sub-family B member 6 (Homo sapiens), sequence (Q9NP58 whole entry, looked up): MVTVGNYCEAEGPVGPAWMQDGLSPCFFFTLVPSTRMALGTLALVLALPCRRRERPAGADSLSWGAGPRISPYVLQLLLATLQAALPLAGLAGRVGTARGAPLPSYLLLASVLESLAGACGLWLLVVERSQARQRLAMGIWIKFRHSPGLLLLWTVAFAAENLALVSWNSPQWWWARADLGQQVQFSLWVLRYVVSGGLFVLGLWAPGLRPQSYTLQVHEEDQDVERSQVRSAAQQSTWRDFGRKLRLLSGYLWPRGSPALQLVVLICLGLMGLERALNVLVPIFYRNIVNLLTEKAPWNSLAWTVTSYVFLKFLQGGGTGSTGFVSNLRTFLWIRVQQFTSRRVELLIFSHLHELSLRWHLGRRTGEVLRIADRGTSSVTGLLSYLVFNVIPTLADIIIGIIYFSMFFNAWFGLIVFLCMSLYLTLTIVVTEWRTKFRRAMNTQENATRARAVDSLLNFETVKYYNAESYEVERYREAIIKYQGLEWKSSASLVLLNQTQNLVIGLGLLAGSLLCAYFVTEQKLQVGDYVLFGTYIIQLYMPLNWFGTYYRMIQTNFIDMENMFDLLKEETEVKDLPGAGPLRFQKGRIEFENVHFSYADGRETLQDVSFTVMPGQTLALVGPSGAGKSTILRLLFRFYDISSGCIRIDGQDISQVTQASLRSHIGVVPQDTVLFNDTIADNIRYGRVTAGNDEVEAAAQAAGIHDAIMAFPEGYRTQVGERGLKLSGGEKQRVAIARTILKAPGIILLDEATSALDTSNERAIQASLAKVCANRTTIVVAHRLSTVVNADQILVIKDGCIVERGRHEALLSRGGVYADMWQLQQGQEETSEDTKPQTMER
A short description of assay [16]: promoters of myeloid differentiation in arrested cells, primary screen, cell-based, GFP/MAC1 double positive, flow cytometry, validation set (AID 588685;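 active = differentiation response of at least 50%, scaled between solvent and reference control, from cells with both markers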;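 also: compound exposure lasts four days before antibody staining and flow analysis; 0% = DMSO wells and 100% = 5 µM fulvestrant positive control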). As to conditions: ER-HoxA9 marrow cells, stronger effect = higher value, normalized: vehicle 0, fulvestrant 100.

Each structure is given as a SMILES string. Inconclusive results are not listed. Calls of active or inactive are those of the source. Rule as the data show it, unless noted: active = response above about 15%; inactive = the rest.

Integrin beta-1 (Homo sapiens) + Integrin alpha-4 (Homo sapiens), sequence (P05556 whole entry, looked up): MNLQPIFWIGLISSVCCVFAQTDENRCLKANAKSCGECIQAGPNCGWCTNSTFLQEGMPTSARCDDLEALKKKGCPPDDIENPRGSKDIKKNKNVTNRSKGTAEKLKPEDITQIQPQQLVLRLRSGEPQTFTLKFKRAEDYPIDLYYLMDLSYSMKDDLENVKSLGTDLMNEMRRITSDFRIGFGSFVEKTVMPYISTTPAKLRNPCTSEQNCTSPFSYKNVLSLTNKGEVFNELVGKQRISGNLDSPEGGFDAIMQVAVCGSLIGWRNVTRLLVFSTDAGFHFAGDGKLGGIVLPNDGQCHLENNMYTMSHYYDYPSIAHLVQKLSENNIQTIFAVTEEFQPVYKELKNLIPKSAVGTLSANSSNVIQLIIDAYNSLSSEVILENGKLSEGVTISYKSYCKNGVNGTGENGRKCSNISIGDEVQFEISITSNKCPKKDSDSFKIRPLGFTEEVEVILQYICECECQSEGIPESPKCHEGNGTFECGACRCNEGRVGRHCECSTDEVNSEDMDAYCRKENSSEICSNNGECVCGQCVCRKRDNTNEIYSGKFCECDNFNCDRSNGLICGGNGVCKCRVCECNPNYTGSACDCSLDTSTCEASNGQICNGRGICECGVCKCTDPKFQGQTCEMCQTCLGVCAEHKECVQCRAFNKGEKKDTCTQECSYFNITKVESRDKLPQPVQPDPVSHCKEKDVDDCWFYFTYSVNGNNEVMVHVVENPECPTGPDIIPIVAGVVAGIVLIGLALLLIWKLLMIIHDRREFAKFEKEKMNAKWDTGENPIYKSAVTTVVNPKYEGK
Integrin beta-1 (Homo sapiens) + Integrin alpha-4 (Homo sapiens), sequence (P13612 whole entry, looked up): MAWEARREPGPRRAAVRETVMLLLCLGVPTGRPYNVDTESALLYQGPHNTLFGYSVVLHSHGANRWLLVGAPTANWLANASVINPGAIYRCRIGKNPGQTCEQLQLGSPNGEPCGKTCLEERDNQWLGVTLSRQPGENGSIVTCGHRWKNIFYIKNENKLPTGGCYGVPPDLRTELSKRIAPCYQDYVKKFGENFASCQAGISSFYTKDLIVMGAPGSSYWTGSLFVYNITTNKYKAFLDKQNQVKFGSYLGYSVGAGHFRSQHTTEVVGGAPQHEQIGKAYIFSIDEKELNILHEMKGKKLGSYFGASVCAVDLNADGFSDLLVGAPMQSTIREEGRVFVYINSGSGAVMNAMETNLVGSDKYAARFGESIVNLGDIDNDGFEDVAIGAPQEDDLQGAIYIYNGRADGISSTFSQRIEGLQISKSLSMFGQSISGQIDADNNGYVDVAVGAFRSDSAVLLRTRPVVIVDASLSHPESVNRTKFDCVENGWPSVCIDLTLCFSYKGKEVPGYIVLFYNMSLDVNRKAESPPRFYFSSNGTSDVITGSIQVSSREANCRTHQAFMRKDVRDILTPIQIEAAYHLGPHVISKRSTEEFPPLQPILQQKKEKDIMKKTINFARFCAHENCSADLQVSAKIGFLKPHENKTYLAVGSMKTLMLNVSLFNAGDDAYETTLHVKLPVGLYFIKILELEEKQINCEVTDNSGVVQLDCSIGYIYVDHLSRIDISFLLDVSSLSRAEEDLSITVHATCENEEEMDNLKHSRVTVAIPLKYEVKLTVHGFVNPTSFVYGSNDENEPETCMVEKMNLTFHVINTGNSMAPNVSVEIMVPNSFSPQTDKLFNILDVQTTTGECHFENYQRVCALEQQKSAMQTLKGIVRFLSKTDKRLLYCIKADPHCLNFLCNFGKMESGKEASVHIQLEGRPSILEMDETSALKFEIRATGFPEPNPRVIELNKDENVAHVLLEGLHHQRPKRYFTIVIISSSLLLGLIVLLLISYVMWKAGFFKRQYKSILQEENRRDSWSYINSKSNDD
AP-2 complex subunit beta (Homo sapiens), sequence (P63010 whole entry, looked up, the tested form may be a part, one chain of several): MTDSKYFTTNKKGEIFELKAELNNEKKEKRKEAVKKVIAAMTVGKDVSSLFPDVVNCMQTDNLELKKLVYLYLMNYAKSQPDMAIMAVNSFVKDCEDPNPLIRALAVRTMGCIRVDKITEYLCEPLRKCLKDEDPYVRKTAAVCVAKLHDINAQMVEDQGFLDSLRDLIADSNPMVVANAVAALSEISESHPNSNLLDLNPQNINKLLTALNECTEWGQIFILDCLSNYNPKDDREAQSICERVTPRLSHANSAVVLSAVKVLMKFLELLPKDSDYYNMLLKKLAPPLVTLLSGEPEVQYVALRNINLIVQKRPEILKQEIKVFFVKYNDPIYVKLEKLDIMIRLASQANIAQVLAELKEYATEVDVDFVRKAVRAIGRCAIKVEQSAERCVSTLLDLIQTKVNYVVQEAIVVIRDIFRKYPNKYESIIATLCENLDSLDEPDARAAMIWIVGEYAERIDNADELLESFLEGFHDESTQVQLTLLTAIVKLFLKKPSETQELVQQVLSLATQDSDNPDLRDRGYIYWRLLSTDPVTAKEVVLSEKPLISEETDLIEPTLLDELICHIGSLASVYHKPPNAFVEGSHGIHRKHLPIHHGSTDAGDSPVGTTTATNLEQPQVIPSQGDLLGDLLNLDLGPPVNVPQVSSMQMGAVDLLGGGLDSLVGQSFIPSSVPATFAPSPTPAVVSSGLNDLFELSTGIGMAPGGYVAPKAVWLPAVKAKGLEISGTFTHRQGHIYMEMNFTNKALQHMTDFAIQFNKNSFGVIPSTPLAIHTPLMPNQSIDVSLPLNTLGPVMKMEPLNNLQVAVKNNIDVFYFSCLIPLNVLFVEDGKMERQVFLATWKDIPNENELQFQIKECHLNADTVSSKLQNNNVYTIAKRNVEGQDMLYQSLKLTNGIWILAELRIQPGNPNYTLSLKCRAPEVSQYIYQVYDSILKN

Take `CN(C)CCCN1c2ccccc2CCc2ccccc21`: the percent of DMSO control GFP in assay [1] is 99% (inactive). Besides, the GFP response vs DMSO in assay [2] is 103% (inactive); in assay [4], 90.7% (inactive). Besides, the percent response of DMSO control in [3] is 101% (inactive). Further, in assay [5], the GFP response, % of DMSO is 95.3% (inactive). In assay [6], this compound registered a double positive events of 65.8%. Besides, in [6], the vesicle binding response is 1060% (inactive). Also, the inhibition (as a rule, the change of the read-out against control, counted positive when it falls) in [7] is 12% (inactive); in assay [11], 4.55% (inactive); in [15] it was 3% (inactive). Further, in assay [8], the superoxide response (% of plate) was 89.3% (inactive). Also, the aptamer binding inhibition in assay [9] is -2% (inactive). Besides, the response in assay [10] was 2.45% (inactive); in [12] it was -0.62% (inactive). For the same compound, in assay [13], the binding (% of control) was 99.7% (inactive). In addition, the efflux inhibition (fraction of control) in assay [14] is -0.2 (inactive). In addition, the differentiation response in assay [16] was 6.11% (inactive).
Consider `COc1ccc(-c2nnc(-c3cc4c(ccc5ccccc54)oc3=O)o2)cc1`, for which the percent of DMSO control GFP in assay [1] is 101% (inactive). The figures for the GFP response vs DMSO in assay [2] and in assay [4] were 93% (inactive) and 89.7% (inactive), respectively. Further, the percent response of DMSO control in [3] is 96.7% (inactive). Further, the GFP response, % of DMSO in [5] is 98% (inactive). This compound also displayed a double positive events in assay [6] of 61%. The vesicle binding response in [6] was 244% (inactive). Further, the inhibition in assay [7] is -20.9% (inactive); in [11] it was 6.88% (inactive); in [15], 0% (inactive). The superoxide response (% of plate) in [8] was 75.6% (inactive). Also, the aptamer binding inhibition in assay [9] is -1% (inactive). The figures for the response in [10] and in assay [12] were 50.8% (active) and 1% (inactive), respectively. The binding (% of control) in assay [13] is 97.2% (inactive). The efflux inhibition (fraction of control) in assay [14] was 0.08 (inactive). In addition, the differentiation response in [16] was -0.8% (inactive).
As to `CCn1c(C)cc2c(c1=O)C(c1ccccc1)C(C(=O)OC)=C(N)O2` (stereo not given), the percent of DMSO control GFP in assay [1] is 102% (inactive). The GFP response vs DMSO in assay [2] was 105% (inactive); in assay [4] it was 108% (inactive). For the same compound, the percent response of DMSO control in assay [3] was 98.3% (inactive). Further, the GFP response, % of DMSO in assay [5] was 111% (inactive). The double positive events in [6] was 58.8%. Further, the vesicle binding response in assay [6] was 167% (inactive). For the same compound, the inhibition in assay [7] is 18.5% (inactive); in [11], 1.11% (inactive); in [15], 7% (inactive). The superoxide response (% of plate) in [8] is 108% (inactive). Besides, in assay [9], the aptamer binding inhibition was 4% (inactive). For the same compound, the response in assay [10] was -32.4% (inactive); in assay [12] it was -16.3% (inactive). Also, the binding (% of control) in assay [13] was 102% (inactive). For the same compound, in [14], the efflux inhibition (fraction of control) is 0.04 (inactive). The differentiation response in assay [16] is 4.86% (inactive).
On to `Nc1cnn(C2OC(CO)C(O)C2O)c(=O)n1` (stereo not given), for which the percent of DMSO control GFP in [1] is 102% (inactive). In addition, the GFP response vs DMSO in assay [2] was 108% (inactive); in assay [4], 102% (inactive). The percent response of DMSO control in assay [3] is 100% (inactive). For the same compound, in assay [5], the GFP response, % of DMSO was 99.4% (inactive). The double positive events in assay [6] worked out at 63.4%. Besides, in [6], the vesicle binding response was 463% (inactive). In addition, the inhibition in [7] is -13.9% (inactive); in assay [11] it was 1.7% (inactive); in assay [15], 0% (inactive). Besides, the superoxide response (% of plate) in [8] was 99.1% (inactive). For the same compound, in assay [9], the aptamer binding inhibition is 3% (inactive). Besides, the results for the response in assay [10] and in [12] were -1.33% (inactive) and 0.15% (inactive), respectively. Moreover, the binding (% of control) in assay [13] was 97.7% (inactive). Besides, the efflux inhibition (fraction of control) in [14] was 0.11 (inactive). The differentiation response in assay [16] is -8.55% (inactive).
As for `O=C(NC(Nc1ccccn1)C(Cl)(Cl)Cl)c1ccccc1` (stereo not given), the percent of DMSO control GFP in assay [1] is 100% (inactive). Besides, the GFP response vs DMSO in [2] is 102% (inactive); in assay [4], 103% (inactive). Also, in [3], the percent response of DMSO control is 103% (inactive). Besides, the GFP response, % of DMSO in assay [5] is 102% (inactive). Moreover, in assay [6], the double positive events was found to be 58.7%. In addition, the vesicle binding response in assay [6] was 157% (inactive). Besides, the results for the inhibition in assay [7], in assay [11] and in assay [15] were -13.2% (inactive), -6.1% (inactive) and -8% (inactive), respectively. Moreover, the superoxide response (% of plate) in [8] is 91.6% (inactive). For the same compound, the aptamer binding inhibition in assay [9] is -1% (inactive). The response was 1.87% (inactive) in assay [10] and -1.51% (inactive) in assay [12]. Further, the binding (% of control) in assay [13] is 99.8% (inactive). For the same compound, the efflux inhibition (fraction of control) in assay [14] was 0.25 (inactive). In assay [16], the differentiation response was -10.4% (inactive).
